An excerpt weighted towards active compounds, which were near 27% of everything screened.
CYP2C19 act = activators of human cytochrome P450 2C19; recombinant CYP2C19, luciferin-H EGE luminescence; stronger effect = higher value; 0 = fully inhibited enzyme, 1 = untreated enzyme; activation factor at 5 µM; 96,000 tested, under 10 active; AID 1025;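 active means activation factor of at least 2 at 5 µM in the primary screen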
sEH activator = activators of human soluble epoxide hydrolase. purified human sEH enzymatic activity, activator screen. activation, % at 2 µM. 91,000 compounds, 0.04% hits; in the data active means activation above about 37%
CYP2C9 act = CYP2C9 (human) activation; activation factor at 5 µM; P11712; recombinant CYP2C9, luciferin-H conversion, luminescence; stronger effect = higher value; factor 1 = untreated enzyme, 0 = blocked; AID 1024; 96,000 compounds, 1.4% hits;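 active means activation factor of 2 or more for CYP2C9 at a 5 µM dose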
Target sequence (P11712 whole entry, looked up): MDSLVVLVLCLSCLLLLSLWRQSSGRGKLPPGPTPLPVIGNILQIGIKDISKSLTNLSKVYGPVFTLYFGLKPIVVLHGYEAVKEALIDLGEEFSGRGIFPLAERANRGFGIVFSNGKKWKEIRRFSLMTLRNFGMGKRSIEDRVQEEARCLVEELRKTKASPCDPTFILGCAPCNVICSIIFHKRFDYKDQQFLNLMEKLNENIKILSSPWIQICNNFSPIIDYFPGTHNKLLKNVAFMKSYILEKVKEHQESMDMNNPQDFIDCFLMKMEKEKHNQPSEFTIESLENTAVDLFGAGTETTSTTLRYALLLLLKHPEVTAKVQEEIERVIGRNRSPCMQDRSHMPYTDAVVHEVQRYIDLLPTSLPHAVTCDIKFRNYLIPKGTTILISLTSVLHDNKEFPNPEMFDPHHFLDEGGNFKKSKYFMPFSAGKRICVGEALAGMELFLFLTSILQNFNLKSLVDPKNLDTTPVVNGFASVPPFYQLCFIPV
CYP2C9 inh = human CYP2C9 inhibition; P11712; CYP2C9 Supersomes, luciferin-H conversion, luminescence; inhibition, % at 5 µM; 96,000 compounds, 20% hits;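 active means blocking of liver enzyme CYP2C9 beyond about 50% at 5 µM, limit read from the data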
CYP2C19 inhib = inhibitors of human CYP2C19; P33261; CYP2C19 Supersomes, luciferin-H EGE luminescence, 30 min; inhibition, % at 5 µM; 96,000 compounds, 21% hits; AID 778;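 active means CYP2C19 inhibition above a set limit at 5 µM in the primary screen, cut at about 50% in these data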
sEH inh = inhibitors of human soluble epoxide hydrolase; P34913; recombinant human sEH enzymatic activity assay; inhibition, % at 2 µM; 91,000 compounds, 0.34% hits; in the data active means inhibition above about 80%
A number is an active result; . = inactive; / = no result given.

SMILES	CYP2C19 act	sEH activator	CYP2C9 act	CYP2C9 inh	CYP2C19 inhib	sEH inh
COc1cc(OC)nc(NC2OC(=O)c3ccccc32)n1 (stereo not given)	.	.	.	.	.	.
CCc1ccc2nc(-c3cccc(C)c3)nc(SCC(=O)NCC3CCCO3)c2c1 (stereo not given)	.	.	.	75	60	.
CCOc1ccc(NS(=O)(=O)c2ccc(OC)c(C)c2)cc1	.	.	.	92	93	.
CCC(c1nnnn1CCOC)N(Cc1cc2c(C)cc(C)cc2[nH]c1=O)CC1CCCO1 (stereo not given)	.	.	.	.	.	.
COC(=O)c1ccc(CSc2nc(N3CCOCC3)c3c(c2C#N)CC(C)(C)OC3)o1	.	.	.	98	69	.
O=C(NC(NC1CCS(=O)(=O)C1)C(Cl)(Cl)Cl)c1ccc(Br)cc1 (stereo not given)	.	.	.	.	.	.
O=C(Cc1ccc(Cl)cc1Cl)OCC(=O)c1ccc[nH]1	.	.	.	.	.	.
Cn1c(N)c(C(=O)NCc2ccccc2)sc1=S	.	/	.	.	53	/
COC(=O)C1=C(C)NC2=C(C(=O)CC(C)(C)C2)C1c1cccc(C)n1 (stereo not given)	.	.	.	.	.	.
Cc1ccc2c(Cl)c(C(=O)Nc3cc(C)on3)sc2c1	.	.	.	.	.	.
O=C(CCC1COc2ccccc2O1)Nc1ncccc1O (stereo not given)	.	.	.	.	64.3	.
CCCn1c(N)c(Sc2ccc(Cl)cc2)c(=O)n(CCC)c1=O	.	.	.	58	90	.
C=CCSc1nc(N)c2c(C)c(C)sc2n1	.	/	.	58	88	/
COc1cccc(C(=O)Nc2nc3c(c(=O)[nH]2)CCCC3)c1	.	.	.	.	.	.
Cc1n[nH]c(C)c1S(=O)(=O)N1CCCC(C(=O)N2CCc3ccccc32)C1 (stereo not given)	.	.	.	.	62	.
O=C(CSc1nnc(-c2cccs2)n1-c1ccccc1)N1CCCc2ccccc21	.	.	.	85	.	.
Cc1ccc(-c2noc(CCCC(=O)N3CCOCC3)n2)cc1	.	/	.	.	.	/
O=C(N/N=C/c1ccc(Cl)cc1Cl)Nc1ccccc1	.	.	.	.	.	.
CCOC(=O)c1c(-c2ccc(C)s2)csc1NC(=O)c1cccs1	.	.	.	.	.	.
CC1CCCC(C)N1C(=O)CN1C(=O)C(C)(C)Oc2ccc(C(=O)NC3CCCC3)cc21 (stereo not given)	.	.	.	.	.	.
COc1cccc(C2=NOC(C(=O)NCC3CCCO3)C2)c1 (stereo not given)	.	.	.	.	.	.
O=c1[nH]c2cc3c(cc2cc1CN(CC1CCCO1)S(=O)(=O)c1ccccc1)OCCO3 (stereo not given)	.	/	.	.	.	/
CCCn1c(N2CCN(Cc3cccc(C)c3)CC2)nc2c1c(=O)[nH]c(=O)n2C	.	.	.	.	90	.
N#Cc1c(NC(=O)COC(=O)C2CC3C=CC2C3)oc(-c2ccccc2)c1-c1ccccc1 (stereo not given)	.	.	.	70.9	.	.
O=C(CC(=O)N/N=C/c1ccc(Cl)cc1Cl)NCc1ccccc1	.	.	.	.	55	.
SMILES	CYP2C19 act	sEH activator	CYP2C9 act	CYP2C9 inh	CYP2C19 inhib	sEH inh
O=C(CCCc1ccccc1)Nc1cccc2c1CCCC2	.	.	2.6	.	.	.
Cc1cc(C)cc(NS(=O)(=O)c2ccc(NC(=S)NC(=O)c3ccc(Br)o3)cc2)c1	.	.	.	74	.	.
Cc1c(NC(=O)c2ccccc2NS(=O)(=O)c2ccc(Br)cc2)c(=O)n(-c2ccccc2)n1C	.	.	.	.	.	.
O=C(C1CCC1)N1CCc2cc(S(=O)(=O)NCCN3CCN(c4ccccc4F)CC3)ccc21	.	/	.	59	.	/
O=C(O)CCSCc1ccccc1F	.	/	.	.	.	/
CCc1ccccc1NC(=O)CSC1=C(C#N)C(c2ccc(O)c(OC)c2)C2=C(CCCC2=O)N1 (stereo not given)	.	/	.	56	.	/
CCSc1nc2c(cnn2-c2ccc(C)c(C)c2)c(=O)[nH]1	.	.	.	.	.	.
COc1cccc(NC(=O)c2ccc3c(c2)N(CC(=O)N2CCCCC2)C(=O)C(C)(C)O3)c1	.	.	.	63.6	.	.
NS(=O)(=O)c1cccnc1Nc1cccc(C(F)(F)F)c1	.	.	.	78	.	.
C(=C\c1ccccc1)/CN1CCN(Cc2ccc3c(c2)OCCO3)CC1	.	.	.	.	.	.
CCC(=O)N(CC(=O)Nc1sc(C)c(C)c1C(N)=O)C1CCCCC1	.	.	.	.	.	.
COc1ccc(CCNC(=O)c2sc3cc(C)ccc3c2Cl)cc1	.	.	.	56	50	.
COc1ccc(OCC(=O)OCC(=O)NCc2ccco2)cc1	.	.	.	.	.	.
Cc1cc(C)cc(NS(=O)(=O)c2ccc3oc(=O)ccc3c2)c1	.	.	.	62	100	.
Cc1ccc2c(c1)N(C(=O)c1ccco1)C(C)(C)c1ssc(=S)c1-2	.	.	.	53.8	.	.
CCN(CC)c1ccc(C(=O)n2cnc3ccccc32)cc1	.	/	.	75	85	/
CCOc1cc(S(=O)(=O)NCc2cccs2)ccc1Cl	.	.	.	.	.	.
CCOc1ccc(-n2cc(C(=O)Nc3ccc(Cl)cn3)c3cc(OC)c(OC)cc3c2=O)cc1	.	.	.	.	.	.
CCOc1ccc(NC(=O)CCNS(=O)(=O)c2cccs2)cc1	.	.	.	.	66	.
Cn1c(SCC(=O)N(C2CCCCC2)C2CCCCC2)nnc1-c1cccs1	.	.	.	.	.	.
O=c1c2ccccc2nc(-c2ccccc2)n1CCCn1ccnc1	.	.	.	69.7	71.6	.
CCCN(Cc1cc2ccc(C)cc2[nH]c1=O)S(=O)(=O)c1ccccc1	.	.	.	97.4	.	.
Nn1c(SCC(=O)N2CCCc3ccccc32)nnc1-c1ccccc1	.	/	.	.	.	/
COc1ccccc1N(CN1CCCC1=O)C(=O)c1c(F)cccc1F	.	/	.	76	.	/
Cc1sc2nc(CN3CCCC3)nc(N3CCC(C(N)=O)CC3)c2c1C	.	.	.	.	.	.
SMILES	CYP2C19 act	sEH activator	CYP2C9 act	CYP2C9 inh	CYP2C19 inhib	sEH inh
Cn1c(=O)c2c(nc(N3CCCCCC3)n2CCSc2nc3ccccc3o2)n(C)c1=O	.	.	.	.	.	.
Cc1c(NC(=O)N(C)C)c(=O)n(-c2ccccc2)n1C	/	.	/	/	/	.
COC(=O)C1=CN(CCCN2CCCC2=O)C=C(C(=O)OC)C1c1ccccc1C(F)(F)F	.	.	.	.	.	.
Cn1c(=O)c2[nH]c(N3CCOCC3)nc2n(-c2ccccc2)c1=O	.	/	.	.	.	/
CCOC(=O)C1(S(=O)(=O)c2ccc(Cl)cc2)CCN(Cc2ccc(Cl)cc2)CC1	.	.	.	69	57	.
CCCCNCc1cc(Cl)c(OCCC)c(OCC)c1	.	.	.	.	68	.
COC(=O)c1cn(NC(=O)c2cc(OC)c(OC)c(OC)c2)c(=O)c2ccccc12	.	.	.	.	.	.
Clc1ccc(Oc2nc(N3CCOCC3)nc(N3CCOCC3)n2)cc1	.	.	.	.	.	.
CCCn1nnc(NC(=O)c2cccc(OCc3ccccc3)c2)n1	.	.	.	61	.	.
N#CC1(c2nc3ccccc3[nH]2)CC1c1ccc2c(c1)OCO2 (stereo not given)	.	.	.	64	92	.

Screens deposited in PubChem by several laboratories.
